Here are results for 39 sequences from the OligoGym collection.
Further: reference of the scale not given here.

The target in one assay is RBMY1E. In words: pooled miR-30 sensor sort-seq; sequence = guide strand. The note with it: shRNA.
Sequence AACTTGAGCTACCACATGCTTC returned a sensor-assay potency score (higher = more potent) of -1.03. On the same count and under the same terms, as for TTCCACCATAGGACATCCGAGG, the figure is -1.61; as for TAACTTGAGCTACCACATGCTT, -1.09.

A further assay deals with RBP1. Described as above. To be noted: shRNA.
The sequence ACTGTTGTCATGCACTTGCGGT returned a sensor-assay potency score (higher = more potent) of -1.01.

In turn, TTCCACTCTCATCTCTAGGTGC registered a sensor-assay potency score (higher = more potent) of -0.438. The same measure, in the same setting: for TTGTCATGCACTTGCGGTCATC the value was -1.49; for TTCTCGTTGACCAACATCTTCC, -0.467; for TTCCTAAAAGTGCTCAGCGTGC, -1.04. Same read-out and setting: as for TACTCCTCGAAATTCTCGTTGA, the figure is -0.0394; as for AAGTCCATGATGTAGTTCCTAA, -0.968.

Take TTGCTTGCAGACCACACCTTCC: the sensor-assay potency score (higher = more potent) is -0.849. Same read-out and setting: as for ATTCTCGTTGACCAACATCTTC, the figure is -0.954; as for TTGACCAACATCTTCCAGTACC, -0.856; as for TTCTGCACACACTGGAGCTTGT, -0.8.

The sequence TCGTTGACCAACATCTTCCAGT had a sensor-assay potency score (higher = more potent) of -0.239.

The next assay has as its target RCSD1. Described as above. The note with it: shRNA.
In turn, TATCTCTTCTAGTCCAGTGTTT showed a sensor-assay potency score (higher = more potent) of -0.522. On the same count and under the same terms, for TTTGAGAACCGTAAACACTTTA the value was -0.421; for TTGTTGTTGAACCAAGTCCATC, -1.65. On the same count and under the same terms, as for TAACTGATATTTGAGAACCGTA, the figure is -1.05; as for TAGAACATTAAAAAGGAACTTT, 0.0564; as for TTTGATACAATTTAGGGTCTTC, 0.305. On the same count and under the same terms, for TTGAAAAGTTGTCTCTAGGGTT the value was -0.0262; for TTCCTTAGCACCGTTCTGCTGA, 0.0396; for TAGCCTTTTCCATCTCTGCTTC, -0.0691. TTGAGAACCGTAAACACTTTAG yielded a sensor-assay potency score (higher = more potent) of -0.662. TACAACTGTTGCTGCTACCTGC had a sensor-assay potency score (higher = more potent) of 0.0449. Sequence TTAAAAAGGAACTTTACCCAAG gave a sensor-assay potency score (higher = more potent) of -0.456.

In the next assay the target is RDH5. The assay is described as above. To be noted: shRNA.
Take TGTGTTCACATTCAGCACCCGC: the sensor-assay potency score (higher = more potent) is -1.07. The same measure, in the same setting: for TCGGAAGCCTCTCTGGTCCAGC the value was -1.15. Take ATGAGCTACATCCCGCCTCAGG: the sensor-assay potency score (higher = more potent) was -1.65. Still for that read-out and setting: as for TCAGTGATATCCAACAGGGTGG, the figure is -0.32; as for TAGGTCCGGGTCACAGATCAGG, -1.62; as for TGCATTTTCAGGTACTTGGTGA, 0.187. The same measure, in the same setting: for AAAATGAGCTACATCCCGCCTC the value was -0.19; for TTTCAGGTACTTGGTGAGGAAG, -1.78. Same read-out and setting: for TTAACGTGCATCTCCACCCACT the value was -0.757; for TTCCTTAACGTGCATCTCCACC, -0.947; for ATCAGTGATATCCAACAGGGTG, -0.912. Sequence TTTCTCCAGACTCTCCAGGTTG returned a sensor-assay potency score (higher = more potent) of -1.05.
